# Shown are actives, neighbours in structure and some others; about 12% of the full set was active somewhere.
# SARS PLpro yeast: inhibitors of SARS-CoV papain-like protease in yeast. S. cerevisiae expressing SARS-CoV PLpro, growth rescue. Potency, µM (doses to about 32.9 µM), for inactives: at the highest dose activity, positive = growth rescue, actives largely listed as activators. AID 485353. 330,000 tested, 0.19% active; calls by dose curve; also: 0% is about no effect; nearly all actives have a fitted effect of over 55% in size
# Pf growth 96h: P. falciparum growth inhibition at 96 hours. P. falciparum luciferase reporter growth, 96 h. Potency, µM (series often up to 28.7 µM), without a hit: at the top dose activity change, negative = inhibition, hits mostly inhibitors. 320,000 tested, 6.9% active; also: % is scaled to controls: 0 for no effect and ±100 for the full control effect
#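 Delayed-death screen, second-generation endpoint: infected erythrocytes, 2% hematocrit, 0.05% parasitemia final; 96 hours at 37 C, 5% CO2; luciferase detection reagent; luminescence decrease equals reduced growth.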
# Sm TGR inh: S. mansoni TGR enzyme inhibition; Potency, µM (series often up to 114 µM), for inactives: at the highest dose activity change, negative = inhibition, actives largely listed as inhibitors; Q962Y6; purified TGR, DTNB reduction, TNB absorbance 405 nm; 360,000 tested, 3% active; also: % is scaled to controls: 0 for no effect and ±100 for the full control effect; nearly all actives have a fitted effect of over 60% in size
#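 First, TGR (20 nM dispensed) and NADPH were mixed with compound. Second, a 15 min room-temperature incubation followed. Third, further NADPH and then DTNB were added to start the reaction. Finally, TNB absorbance was monitored kinetically.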
# Pf growth 48h: inhibits P. falciparum growth in the first generation, 48 h; P. falciparum luciferase growth in erythrocytes, 48 h; 310,000 tested, 5.9% active; Potency, µM (highest dose often 28.7 µM), for inactives: at the highest dose activity change, negative = inhibition, hits mostly inhibitors; also: % is scaled to controls: 0 for no effect and ±100 for the full control effect
#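 Luminescence readout; reporter = integrated firefly luciferase in P. falciparum. RBC culture at 2% hematocrit, 0.1% parasitemia final, 37 C/5% CO2; decreased signal taken as growth inhibition.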
# * marks the source's active call; other numbers are inactive results; i = inactive; ? = inconclusive; · = not tested or not shown; [ ] = remark or other dose. Unless noted, calls follow the shape of the dose curve; as a rule, active = well fitted curve in the direction sought with a large enough effect; inconclusive = small, poorly fitted or top-dose-only effect, or another doubt; inactive = no such curve, though single readings can be large; an effect the other way counts as inactive or inconclusive. Potency is read from the fitted curve at half-maximal effect.
SMILES,SARS PLpro yeast,Pf growth 96h,Sm TGR inh,Pf growth 48h
CC(C)c1ccc(NC(=O)C2CCCN(S(=O)(=O)c3cccc4cccnc34)C2)cc1 (centres undefined),·,·,-1.0%,·
NC(=O)CN1CCN(Cc2ccc3c(c2)OCO3)CC1,-5.2%,11.7µM*,-1.1%,6.5%
CC(NC(=O)COC(=O)c1cn(-c2ccccc2)nc1-c1cccs1)c1ccccc1 (centres undefined),15.6%,3.29µM*,-0.2%,·
COc1cc2c(cc1OC)C(=O)N1[C@H]3c4ccccc4OC[C@@H]3[C@H](c3ccccc3)[C@]1(C)C(=O)N2,1.5%,?,-3.0%,?
CCOC(=O)C1(CCOc2ccccc2)CCN(C(=O)c2ccc(-n3cccn3)cc2)CC1,-2.5%,10.4µM*,-12.4%,?
CCC(C)[C@H](NC(=O)NC1CCCc2ccccc21)C(=O)O (some centres undefined),7.9%,-8.5%,-15.8%,-16.1%
CCOc1ccc(CNC(=O)CN2C(=O)CSc3c2c(C)nn3-c2ccccc2)cc1,·,·,-0.4%,·
CCOCCCn1c(=N)c(C(=O)NCCN2CCOCC2)cc2c(=O)n3cccc(C)c3nc21,-0.5%,1.47µM*,-0.4%,10.0%
COc1ccc(C(=O)c2cc3ccc(O)cc3oc2=O)cc1,-8.9%,26.5%,5.0%,·
CC(=O)c1ccc(COC(=O)c2cc3ccccc3oc2=O)cc1,0.1%,13.1µM*,-0.9%,5.9%
Cc1ccc(N2CC(NC(=O)C(=O)c3c(C)[nH]c4ccccc34)CC2=O)cc1C (centres undefined),-0.8%,?,14.8%,?
COc1ccc(S(=O)(=O)N2CCN(c3ccccc3)CC2)cc1C(=O)N1CCCC1,-1.2%,4.9%,0.0%,?
O=C1CC(N2CCN(c3ccc(Cl)cc3)CC2)C(=O)N1c1ccccc1 (centres undefined),-4.8%,178.4%,?,-5.0%
COc1ccc(CCNC(=O)Cn2c(=O)c3cccn3c3ccc(F)cc32)c(OC)c1,·,·,2.8%,·
O=C(c1cccs1)N(Cc1cc2ccccc2[nH]c1=O)c1ccccc1,-20.5%,-25.7%,-11.8%,-23.2%
Cc1ccccc1NC(=O)C1CC(=O)n2ncnc2N1 (centres undefined),-7.6%,71.5%,35.5µM*,145.3%
Cc1ccc(-c2nc3c(c(=O)c4ccccc4n3C)c(=O)n2-c2ccc(F)cc2)cc1,0.2%,-25.0%,8.3%,8.28µM*
COc1cc2c(cc1OC)CN(CC(=O)Nc1ccc(S(=O)(=O)N(C)C)cc1)CC2,0.0%,?,-1.4%,-27.0%
Cc1ccc(S(=O)(=O)NC(CC(C)C)C(=O)NCc2ccco2)cc1 (centres undefined),3.2%,-22.2%,-3.0%,·
Cc1nc(NC(=O)c2ccccc2)sc1-c1csc(N)n1,-20.0%,-2.1%,1.2%,1.85µM*
CCOC(=O)c1c(-c2ccc(C)o2)csc1N,1.6%,56.3%,-13.2%[11.4 µM],·
Cc1ccc(C)c(CS(=O)(=O)c2cn(CC(=O)N3CCC(C)CC3)c3ccccc23)c1,-7.7%,5.22µM*,1.1%,?
O=C(O)c1ccc(S(=O)(=O)N(Cc2ccc(F)cc2)C2CCCCC2)cc1,-1.0%,11.7µM*,-3.9%,-11.6%
S=C(Nc1cc(Cl)cc(Cl)c1)NC1CCN(Cc2ccccc2)CC1,1.9%,?,0.0%,5.86µM*
Cc1ccc2cc(CCNC(=O)c3ccc(C)c([N+](=O)[O-])c3)c(=O)[nH]c2c1,0.6%,4.65µM*,-11.1%,?
SMILES,SARS PLpro yeast,Pf growth 96h,Sm TGR inh,Pf growth 48h
O=C(CNC(=O)C12CC3CC(CC(C3)C1)C2)N1CCN(S(=O)(=O)c2cccs2)CC1,20.2%,?,-18.1%,?
COc1ccc(-c2nc3scc(CCNC(=O)c4cc(OC)cc(OC)c4)n3n2)cc1,·,·,-1.0%,·
Cn1c(=O)c2sccc2n2c(CCCC(=O)Nc3ccc(F)c(F)c3)nnc12,·,·,-0.9%,·
CC(C)COc1ccc(C(=O)N/N=C/c2ccoc2)cc1,-4.4%,5.86µM*,-27.2%,0.0%
COc1ccccc1N1CCN(Cc2cc(=O)c(OCC(=O)NC3CCCC3)co2)CC1,-5.4%,?,-4.2%,?
COc1ccccc1NC(=O)/C(=C\c1cccnc1)NC(=O)c1ccc(C)cc1,-1.6%,10.4µM*,2.8%,-8.4%
Cc1cc(C)c(NC(=O)C2CC3CCC2C3)c(C)c1 (centres undefined),-0.7%,25.0%,15.0%,10.4µM*
O=C(NC(=S)Nc1ccc(Cl)c(C(=O)O)c1)c1ccco1,-3.8%,-25.0%,44.7µM*,?
CCC1CCCCN1C(=O)Cn1c(=O)n(CCC(=O)NCc2ccco2)c(=O)c2sccc21 (centres undefined),8.5%,5.22µM*,-0.1%,-15.6%
O=C(c1ccccc1)N1CCN=C1c1ccccc1,-9.2%,11.7µM*,-0.4%,-11.5%
O=C(c1cccs1)n1nc(-c2ccco2)nc1SCc1ccccc1,-2.5%,?,-12.3%,·
CCn1c(-c2cc(C3CC3)nc3ccccc23)n[nH]c1=S,-26.0%,?,44.7µM*,?
Clc1ccc(-c2nnc3sc(-c4ccc(Br)o4)nn23)cc1,-1.9%,?,-7.1%,?
O=C(Nc1ccccc1Oc1cccnc1)C1CCCN(Cc2ccc(F)cc2)C1 (centres undefined),3.4%,6.0%,4.6%,?
Cc1ccc(-n2c(Cc3ccccc3)nnc2SCc2nc(-c3cccs3)no2)cc1C,·,·,-2.2%,·
CCOc1ccccc1NC(=O)c1nc(S(=O)(=O)Cc2cccc(C)c2)ncc1Cl,-9.1%,-28.5%,7.08µM*,24.9%
O=C(C1=C[C@@H](c2ccccc2)C[C@@H](OCc2ccc(CO)cc2)O1)N1CCCCCCC1,-0.6%,8.28µM*,-33.7%,?
COc1cc(C(O)c2nc3ccccc3s2)cc(OC)c1OC (centres undefined),1.1%,-2.0%,8.8%,-7.6%
CC(C)OCCCNC(=O)COc1ccc2oc3c(c2c1)CCCC3,-11.4%,4.15µM*,1.8%,-18.8%
CCCCN1C(=O)/C(=C\c2ccco2)C(=O)N(CCc2ccccc2)C1=O,-2.3%,36.4%,-0.6%,-16.8%
CCN1C(=O)CC(N2CCOCC2)C1=O (centres undefined),-3.3%,46.6%,-10.0%,·
C[C@]12CC[C@@H](O)CC1=CCC1C2CC[C@]2(C)C(=O)[C@H](F)CC12 (some centres undefined),-3.7%,·,·,·
O=C(CSc1nc(=O)n(CCCN2CCOCC2)c2c1CCCC2)Nc1ccc(Cl)cc1,-6.3%,?,-1.1%,13.1µM*
COc1ccc(NC(=O)CN(C)CC(=O)Nc2sc3c(c2C(N)=O)CCC3)cc1,-4.1%,?,50.1µM*,?
Cc1ccc(NC(=O)CSc2nnnn2C2CCCC2)cc1S(=O)(=O)N1CCOCC1,2.5%,8.28µM*,-12.9%,?
CCOc1ccc(CCNC(=O)Cc2ccc(NC(=O)N3CCSc4ncccc43)cc2)cc1,·,·,3.7%,·
Cc1ccc(C2Nc3cccc4cccc(c34)N2)s1,-14.9%,?,17.8µM*,?
O=C(Cc1sc(-c2ccccc2)nc1-c1ccccc1)Nc1ccccc1,1.6%,·,-6.8%,?

# From PubChem BioAssay
